Screening data: PubChem BioAssay, National Center for Advancing Translational Sciences (NCATS)
Sampled rows, rich in hits. Any-hit rate of the full collection: about 8.7%.
Sfp inh: inhibitors of Bacillus subtilis Sfp phosphopantetheinyl transferase | Biochemical Sfp PPTase activity, qHTS | Potency, µM, most hits filed as inhibitors | 310,000 tested, 3.5% active;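 also: the enzyme is Sfp with the accession as filed and its product quenches rhodamine fluorescence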
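Buffer: 50 mM Hepes-Na pH 7.6, 10 mM MgCl2, 0.01% Nonidet P-40, 0.01% BSA. Enzyme 15 nM, pre-exposed to compound 15 min; substrates then added and fluorescence change tracked over 30 min.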
G9a inh: blocks human histone lysine methyltransferase G9a. Q96KQ7. G9a H3K9 monomethylation, AlphaScreen, 2 h. Potency, µM (doses to about 102 µM), actives largely listed as inhibitors. 350,000 tested, 8.8% active; also: nearly all actives have a fitted effect of over 75% in size
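Enzyme 20 nM + cpd, 15 min RT; add b-H3K9 pep 500 nM / SAM 20 uM; 2 h RT; anti-H3K9me1 Ab 0.5 ug/mL + SA donor / anti-rabbit acceptor beads 20 ug/mL each, 10 min; AlphaScreen read.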
ALOX12 inh: inhibitors of human 12S-lipoxygenase ALOX12. Potency, µM (top dose mostly 108 µM), most hits filed as inhibitors. purified 12hLO, xylenol orange hydroperoxide absorbance. AID 1671190. P18054. 580,000 tested, 1.1% active
Target sequence (P18054 whole entry, looked up): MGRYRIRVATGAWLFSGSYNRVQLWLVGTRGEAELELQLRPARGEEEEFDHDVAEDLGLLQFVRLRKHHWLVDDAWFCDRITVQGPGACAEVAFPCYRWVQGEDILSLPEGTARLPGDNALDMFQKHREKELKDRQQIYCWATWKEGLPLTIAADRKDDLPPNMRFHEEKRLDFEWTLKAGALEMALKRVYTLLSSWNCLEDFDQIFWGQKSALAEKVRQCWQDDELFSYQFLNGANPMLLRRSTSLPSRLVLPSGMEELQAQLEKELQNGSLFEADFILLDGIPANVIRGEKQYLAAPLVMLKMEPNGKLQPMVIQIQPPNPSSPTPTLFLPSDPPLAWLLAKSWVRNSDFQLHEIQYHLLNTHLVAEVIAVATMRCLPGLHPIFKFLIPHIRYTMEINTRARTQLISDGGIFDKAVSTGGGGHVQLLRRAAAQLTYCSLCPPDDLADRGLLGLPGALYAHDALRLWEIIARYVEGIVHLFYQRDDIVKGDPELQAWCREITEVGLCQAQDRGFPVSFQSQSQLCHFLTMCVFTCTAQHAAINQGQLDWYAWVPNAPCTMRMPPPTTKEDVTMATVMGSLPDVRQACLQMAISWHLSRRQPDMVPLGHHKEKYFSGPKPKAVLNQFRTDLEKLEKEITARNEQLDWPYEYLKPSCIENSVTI
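Hydroperoxide product was detected by ferrous iron/xylenol orange as the 573 to 405 nm absorbance ratio. Arachidonic acid at 40 uM (final) was turned over for 30 min at room temperature by 150 nM human 12hLO, pH 7.0 Hepes buffer, after 15 min compound preincubation.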
BAZ2B block: inhibitors of human BAZ2B bromodomain; Q9UIF8; Potency, µM (doses to about 114 µM), most hits filed as inhibitors; 360,000 tested, 4.4% active; AlphaScreen BAZ2B-H3K14Ac peptide displacement; also: nearly all actives have a fitted effect of over 60% in size
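AlphaScreen displacement: compounds (up to 110uM) incubated 30 min at room temperature with a preformed 50 nM BAZ2B/50 nM biotinylated H3K14Ac peptide complex in PBS pH 7.4 with Tween-20. Donor and acceptor beads at 10 ug/mL final added, 20 min light-protected before reading.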
JMJD2A Tudor inh: JMJD2A Tudor domain (human) inhibition | O75164 | AlphaScreen JMJD2A-Tudor / H3K4me3 peptide binding | Potency, µM (highest dose often 114 µM), actives largely listed as inhibitors | 390,000 tested, 4.4% active; also: nearly all actives have a fitted effect of over 50% in size
HP1b chromo inh: blocks HP1-beta chromodomain binding to methylated histone tails; P83916; AlphaScreen HP1-beta / biotin-H3K9me3 peptide binding; Potency, µM (titrated, usually from 114 µM), most hits filed as inhibitors; 390,000 tested, 0.56% active; also: nearly all actives have a fitted effect of over 70% in size
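Compound inhibition of the preformed complex between 50 nM HP1-beta and 50 nM biotinylated H3K9me3 peptide was read by AlphaScreen. Buffer was PBS pH 7.4 with 0.01% Tween-20. Incubations ran 30 min at room temperature, with 10 ug/mL donor/acceptor beads.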
A number is an active result; ! = not confirmed by another sample; [ ] = remark or other dose. Calls follow the shape of the dose curve; as a rule, active = well fitted curve in the direction sought with a large enough effect; inconclusive = small, poorly fitted or top-dose-only effect, or another doubt; inactive = no such curve, though single readings can be large; an effect the other way counts as inactive or inconclusive.

What do the screens show for `O=C1NC(=S)N(c2ccccc2)C(=O)/C1=C/c1ccco1`?
Sfp inh: 22.4µM; G9a inh: inactive[0.501 µM]; ALOX12 inh: inconclusive; BAZ2B block: 20µM; JMJD2A Tudor inh: 3.16µM; HP1b chromo inh: 2.82µM

Results for Cc1ccnc(-n2c(C)cc(C=C3C(=O)N(C)C(=S)N(C)C3=O)c2C)c1 ?
Sfp inh: 50.1µM; G9a inh: 31.6µM; ALOX12 inh: inconclusive; BAZ2B block: inconclusive; JMJD2A Tudor inh: inconclusive; HP1b chromo inh: inconclusive

What do the screens show for `COc1cc(CN2C(=O)NC(=O)C3(Cc4cc(C)ccc4N(C)C3)C2=O)cc(OC)c1` (stereo not given)?
Sfp inh: inconclusive; G9a inh: inconclusive; ALOX12 inh: inactive; BAZ2B block: inactive; JMJD2A Tudor inh: inactive; HP1b chromo inh: inactive

How did CCCCCCC(=O)N/N=C/c1c(O)n(C2CC2)c(=S)[nH]c1=O do in these assays?
Sfp inh: inactive; G9a inh: inactive; ALOX12 inh: inactive; BAZ2B block: inconclusive; JMJD2A Tudor inh: inactive; HP1b chromo inh: inactive

Results for CCOC(=O)c1cccc(N)c1 ?
Sfp inh: inactive; G9a inh: inconclusive; ALOX12 inh: inactive[22.9 µM]

Results for CCCCCn1c(N)c(C(=O)NCCN2CCOCC2)c2nc3ccccc3nc21 ?
Sfp inh: inactive; G9a inh: inactive; ALOX12 inh: inactive; BAZ2B block: inactive; JMJD2A Tudor inh: inactive; HP1b chromo inh: inactive

What do the screens show for `O=C(NC1CCCCC1)Oc1cc2oc(=O)sc2cc1Cl`?
Sfp inh: 3.55µM; G9a inh: 39.8µM; ALOX12 inh: inconclusive; BAZ2B block: inactive; JMJD2A Tudor inh: inactive; HP1b chromo inh: inactive

How did CCC(C)n1c(O)c(C(c2ccccn2)c2c(O)n(C(C)CC)c(=S)[nH]c2=O)c(=O)[nH]c1=S (stereo not given) do in these assays?
Sfp inh: 50.1µM; G9a inh: 11.2µM; ALOX12 inh: inconclusive; BAZ2B block: 35.5µM; JMJD2A Tudor inh: inconclusive; HP1b chromo inh: inactive

Results for O=C1CC(=O)N(c2ccc(Cl)cc2Cl)C(=O)N1 ?
Sfp inh: inactive; G9a inh: 45µM; ALOX12 inh: inconclusive; BAZ2B block: inactive; JMJD2A Tudor inh: inactive; HP1b chromo inh: inactive

What do the screens show for `Cc1cc(CN2CC3ON=C(C(=O)O)C3C2)cc(C)n1` (stereo not given)?
ALOX12 inh: inactive[12.5 µM]

How did COC(=O)c1ccc(C2SCC(=O)Nc3n[nH]c(C)c32)cc1 (stereo not given) do in these assays?
ALOX12 inh: inactive

Results for O=C1CC(=O)N(c2ccc3c(c2)OCO3)C(=O)N1 ?
Sfp inh: inactive; G9a inh: inconclusive; ALOX12 inh: inactive; BAZ2B block: inactive; JMJD2A Tudor inh: inactive[11.4 µM]; HP1b chromo inh: inactive

What do the screens show for `CCCC12CN3CC(C)(CN(C1)C3c1c(C)[nH]c(=O)[nH]c1=O)C2=O` (stereo not given)?
G9a inh: inconclusive; ALOX12 inh: inactive; BAZ2B block: inactive; JMJD2A Tudor inh: inactive; HP1b chromo inh: inactive

How did O=C(O)Cn1cc(/C=C2\C(=O)NC(=O)N(c3ccc(F)cc3)C2=O)c2ccccc21 do in these assays?
Sfp inh: inactive; G9a inh: 50.1µM; BAZ2B block: inactive

Results for O=C(N/N=C/c1c(O)n(Cc2ccc(F)cc2)c(=O)[nH]c1=O)c1ccccc1O ?
Sfp inh: inactive; G9a inh: 44.7µM; ALOX12 inh: inconclusive; BAZ2B block: inconclusive; JMJD2A Tudor inh: inconclusive; HP1b chromo inh: inactive

Results for CCOCCCNC(=O)N1[C@H]2CC[C@@H]1c1cnc(-c3ccc(F)cc3)nc1C2 ?
ALOX12 inh: inactive

What do the screens show for `COc1ccc(N2C(=O)NC(=O)/C(=C\c3ccc([N+](=O)[O-])s3)C2=O)cc1`?
Sfp inh: 40µM; G9a inh: 7.9µM; ALOX12 inh: 45µM; BAZ2B block: 32µM; JMJD2A Tudor inh: 22µM; HP1b chromo inh: 22µM

How did O=C(O)CSC(c1ccc(F)cc1)c1ccc(F)cc1 do in these assays?
ALOX12 inh: inactive

What do the screens show for `FC(F)(F)c1ccc(CNCCc2ccc3c(c2)OCO3)cc1`?
Sfp inh: 79.4µM; G9a inh: 22.4µM; ALOX12 inh: 1.78µM; BAZ2B block: 79.4µM; JMJD2A Tudor inh: 56.2µM; HP1b chromo inh: inactive

Results for C=CCSc1nc2c(c(-c3ccsc3)c1C#N)CN(C)CC2 ?
Sfp inh: inactive; G9a inh: 15.8µM; ALOX12 inh: inactive; BAZ2B block: inactive; JMJD2A Tudor inh: inactive; HP1b chromo inh: inactive

How did C=C[C@H]1CN2CC[C@H]1C[C@@H]2CNCc1ccc(OC)cc1 do in these assays?
ALOX12 inh: inactive

How did COc1cc2c(c(OC)c1OC)-c1ccc(O)c(=O)cc1[C@@H](N)CC2 do in these assays?
G9a inh: inactive[12.7 µM]; ALOX12 inh: inactive; BAZ2B block: inactive; JMJD2A Tudor inh: 79µM; HP1b chromo inh: inactive
